# About 18,000 (4.4%) of roughly 410,000 compounds were called active. Another 7% or so got no clear call; they are omitted. This is one part of a sample in which actives are shown more often than they occur. Cut-off read from the data, not from the text of the source: active = activity change below about -60%; inconclusive = no clear call, values can overlap the other calls; inactive = above about -39%.
# Assay: qHTS Assay for inhibitors of the human cytomegalovirus (HCMV)
# Settings: HFF cells, HCMV-luciferase reporter, 72 h; at 57.5 µM; active compounds read low
# How it was run: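 Inhibition of viral replication was scored as loss of reporter luminescence in HFFs infected with HCMV-luciferase (MOI 1 PFU/cell) for 72 h; compounds tested at 2 doses, normalized to buffer and Salinomycin controls.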
# % is set by controls: 0 for no effect and ±100 for the full control effect.
row,Compound,"activity change, negative = inhibition"
1,COc1ccc(-c2c(C)c3ccc(O)c(CN4CCN(C)CC4)c3oc2=O)cc1OC,5.43% (inactive)
2,CCCCc1nnc(NC(=O)CSc2nc(N)cc(=O)[nH]2)s1,-10.9% (inactive)
3,CCOc1cc(C2c3c(-c4ccc(Br)cc4)n[nH]c3C(=O)N2c2ccc(Cl)cc2)ccc1O (stereo not given),-106% (active)
4,O=C(CC1C(=O)NCCN1Cc1ccc(-c2ccccc2)cc1)NCc1ccncc1 (stereo not given),11.9% (inactive)
5,CN(CC(=O)NCc1ccc(Cl)cc1)S(=O)(=O)c1cccs1,-18.2% (inactive)
6,Cc1ccc(OCC(=O)Nc2cccc3c2CCCC3)cc1C,-12.3% (inactive)
7,Cc1ccsc1CN(C(=O)c1oc2ccc(Br)cc2c1C)C1CCS(=O)(=O)C1 (stereo not given),30.1% (inactive)
8,C#CCOc1ccccc1/C=C1/C(=O)ON=C1C,52.7% (inactive)
9,Clc1cccc(Cl)c1Cl,-15.9% (inactive)
10,Cc1ccc(N(CC(=O)NCC2CCCO2)C(=O)CNS(=O)(=O)c2ccc(Cl)cc2)cc1 (stereo not given),43.5% (inactive)
11,Cc1cc(C)cc(NS(=O)(=O)c2ccc(-c3cc(C)no3)s2)c1,0% (inactive)
12,Cc1cccc(OC(C)C(=O)N2CCc3ccccc3C2)c1 (stereo not given),-31.1% (inactive)
13,O=C(CN1CCN(c2ccc(Cl)cc2)CC1)NCc1cccs1,-26.2% (inactive)
14,CC(Oc1ccc(Br)cc1)C(=O)NC1CCCCCC1 (stereo not given),25.7% (inactive)
15,COc1ccc(-c2nonc2NC(=O)c2oc3ccc(F)cc3c2C)cc1OC,-12.8% (inactive)
16,Cc1ccc(N(CC(=O)NC2CCCCC2)C(=O)CCCC(=O)Nc2ccccn2)c(C)c1,0.377% (inactive)
17,Cc1ccc(N2CC(c3nnc(Cc4ccccc4Cl)o3)CC2=O)cc1 (stereo not given),-8.78% (inactive)
18,COc1ccc(CNC(=O)COCc2cc(-c3cccs3)on2)cc1OC,-28.2% (inactive)
19,CSc1cccc(NC(=O)CN2C(=O)CCc3cc(S(=O)(=O)N4CCCCC4)ccc32)c1,23.2% (inactive)
20,COc1cc(OC)cc(-c2nc3nc(C)c(CCC(=O)Nc4ccccc4)c(C)n3n2)c1,4.64% (inactive)
21,Cc1cc(O)c(C(c2ccccc2)N2CCN(c3ccccc3F)CC2)c(=O)n1Cc1ccco1 (stereo not given),11.6% (inactive)
22,COc1ccc(-c2cc(C(F)(F)F)nc(S(C)(=O)=O)n2)cc1OC,-98.2% (active)

row,Compound,"activity change, negative = inhibition"
1,Cc1ccccc1NC(=O)Cn1c(=O)n(CCCCC(=O)NCc2ccccc2Cl)c(=O)c2ccccc21,0.203% (inactive)
2,COc1ccc(Br)cc1CNC(=O)c1cc(=O)[nH]c2ccc(S(=O)(=O)N3CCCC3)cc12,37.6% (inactive)
3,CC(=O)NC(c1cccs1)c1cc(Br)c2cccnc2c1O (stereo not given),-100% (active)
4,Cc1ccc(NC(=O)c2ccc3[nH]c(C)cc(=O)c3c2)c(C)c1,-8.34% (inactive)
5,CCCCCn1c(CCNC(=O)c2ccc(F)cc2)nc2ccccc21,-18.8% (inactive)
6,CC(C)=CCc1ccc(O)c(=O)cc1C(C)C,-101% (active)
7,COc1ccc(CNc2nc(-c3ccc(Cl)cc3)cc(C(F)(F)F)n2)cc1,-7.09% (inactive)
8,Cc1cc2c(cc1C)C(c1cccc(OC(C)C)c1)CC(=O)N2 (stereo not given),-38.7% (inactive)
9,COC(=O)c1c(NC(=O)c2ccc(S(=O)(=O)N3CCOCC3)cc2)sc2c1CCN(C(C)C)C2,-4.29% (inactive)
10,CC1CN(C(=O)N2CCC(C(=O)NCc3cccs3)CC2)c2ccccc2O1 (stereo not given),8.43% (inactive)
11,CC1CCC2(CC1)N=C(c1ccccc1)C(=O)N2CC(=O)Nc1ccc(F)c(Cl)c1 (stereo not given),-96% (active)
12,O=C(Cn1cc(SCc2ccccc2)c2ccccc21)N1CCCCC1,-27.6% (inactive)
13,O=C(Nc1nnc(-c2ccccc2F)s1)c1ccccc1F,85% (inactive)
14,CCOC(=O)c1cc2c(=O)n3ccccc3nc2n(CC2CCCO2)c1=NC(=O)c1ccccc1Br (stereo not given),24.4% (inactive)
15,Cc1cccc(CNC(=O)c2cnc3sc(N4CCCCC4)nn3c2=O)c1,27.1% (inactive)
16,CCOc1ccc(-n2cnc3c(=O)[nH]c(N)nc32)cc1,29.7% (inactive)
17,CC(C)Nc1ncnc2c1nnn2Cc1ccccc1,45.3% (inactive)
18,COCCN(CCOC)S(=O)(=O)c1ccc(C(=O)Nc2nc3c(s2)CCc2ccccc2-3)cc1,-63.9% (active)
19,CCN(CC)c1ccc(C2C(C(N)=O)=C(C)Nc3nc(SCc4ccccc4)nn32)cc1 (stereo not given),-90.4% (active)
20,CC(=O)c1cccc(-c2cnc3c(NC=O)cc(-c4ccc(N5CCN(C)CC5)cc4)cn23)c1,19.8% (inactive)
21,O=C1Cc2cc(S(=O)(=O)Nc3ccc(OC(F)(F)F)cc3)cc3c2N1CCC3,14.6% (inactive)
22,O=C(CSc1ccc(-c2ccc(F)cc2)nn1)Nc1ccc2c(c1)OCCO2,16.6% (inactive)

row,Compound,"activity change, negative = inhibition"
1,CCOC(=O)c1cc2c(=O)n3ccccc3nc2n(CC2CCCO2)c1=NC(=O)c1ccccc1F (stereo not given),5.02% (inactive)
2,CCOc1ccc(Br)cc1S(=O)(=O)N1CCC(C(=O)O)CC1,-26.6% (inactive)
3,O=C(CN1c2ccccc2S(=O)(=O)c2ccccc21)Nc1cccc(C(F)(F)F)c1,14.4% (inactive)
4,CSc1nc(N(C)NC(=O)c2cccc(C)c2)c2ccccc2n1,-87.3% (active)
5,CCOC(=O)Cn1c(=O)n(C2CCCCC2)c2nc(-c3cccc(OC)c3)nc(C(N)=O)c21,18.1% (inactive)
6,CCNC(=O)c1cc2n(n1)CCCN(Cc1ccc(C)cc1)C2=O,-3.42% (inactive)
7,COc1cccc(C(NC(C)=O)c2nc(-c3ccccc3OC)cs2)c1 (stereo not given),28.9% (inactive)
8,C/C(=N/NS(=O)(=O)c1ccccc1)c1ccc(NC(=O)C(F)(F)F)cc1,0.908% (inactive)
9,COc1ccccc1CNC(=O)c1ccccc1NC(=O)c1nsc2ccccc12,12.6% (inactive)
10,COc1ccccc1N1CCN(C(=O)c2ccc(NC3=NC4CS(=O)(=O)CC4S3)cc2)CC1 (stereo not given),-1.18% (inactive)
11,COc1ccc2c(c1)C(C)=CC(C)(C)N2C(=O)CNCc1ccc2c(c1)OCO2,-9.9% (inactive)
12,CN1CCN(CCCNC(=O)c2ccc(/C=C3\Oc4ccccc4N(Cc4ccc(Cl)cc4)C3=O)cc2)CC1,-110% (active)
13,COc1ccc(NC(=O)C2CCN(c3ccc(Sc4ccc(C)cc4)nn3)CC2)c(OC)c1,11.3% (inactive)
14,COc1cc(OC)c(NC(=O)N2CC3CCCN3c3ccccc32)cc1Cl (stereo not given),-10.2% (inactive)
15,CCCCC12CN3CC(C)(CN(C1)C3c1ccc(O)c(OC)c1)C2=O (stereo not given),4.32% (inactive)
16,Cn1ncc2c(Nc3cccc4ccccc34)ncnc21,87.3% (inactive)
17,CCOC(=O)c1c(C)[nH]c(C)c1S(=O)(=O)N1CCC(C(=O)Nc2ccc(C)c(Cl)c2)CC1,1.11% (inactive)
18,CCOC(=O)c1ccc(NC(=O)Cn2c(=O)n(-c3ccc(C)cc3)c(=O)c3c2cnn3C)cc1,2.83% (inactive)
19,COc1ccc(CNC(=O)CSc2n[nH]c(-c3ccc(F)cc3)n2)cc1,19.4% (inactive)
20,COc1ccccc1C(=O)OCc1cc(=O)n2nc(-c3cccs3)sc2n1,7.8% (inactive)
21,CC(C)(C)c1ccc(C(=O)Nc2ccc3c(c2)CCCN3C(=O)c2cccs2)cc1,-80.2% (active)
22,COc1ccc(OCC(=O)Nc2ccc(NC(=O)c3ccco3)c(C)c2)cc1,-98.9% (active)

row,Compound,"activity change, negative = inhibition"
1,CCc1ccccc1NC(=O)N1CCN(C(=O)c2nsc3ccccc23)CC1,0% (active)
2,Cn1c2ccccc2c(=O)c2c(=O)n(Cc3ccco3)c(COc3ccccc3)nc21,-81.5% (active)
3,O=C(CSc1ncnc2scc(-c3ccccc3)c12)NCc1ccc2c(c1)OCO2,-73.8% (active)
4,Cn1c(=O)nc2n(-c3ccc(Br)cc3)c3cccc(Cl)c3cc-2c1=O,-1.09% (inactive)
5,Cc1c(-c2nc(-c3ccc4c(c3)OCO4)no2)nnn1-c1ccc(Br)cc1F,-0.877% (inactive)
6,CCCCOc1ccc(C(=O)Nc2cccc(-c3nc4ccccc4o3)c2C)cc1,-17.8% (inactive)
7,COc1nc(OC)nc(N(C)CCO)n1,-12.6% (inactive)
8,CCC(=O)N1CCc2cc(S(=O)(=O)NCCC(=O)Nc3cccc(C)c3C)ccc21,4.12% (inactive)
9,COc1cc(NS(=O)(=O)c2ccc3c(c2)OCC(C(=O)N2CCCC2)O3)cc(OC)c1 (stereo not given),-21.9% (inactive)
10,CN(O)C(=S)c1ccccc1,-97.9% (active)
11,COc1cccc(C(O)c2nc(-c3ccc(C)c(C)c3)cs2)c1 (stereo not given),-60.7% (active)
12,COc1ccc(Cc2nnnn2CC(=O)O)cc1,-17% (inactive)
13,FC(F)(F)c1cc(Nc2nc3ccccc3c3nncn23)ccc1Cl,-13.6% (inactive)
14,COc1ccc(Cn2c(=O)c3oc4ccccc4c3n(CC(=O)Nc3ccc(F)cc3F)c2=O)cc1,6.84% (inactive)
15,COc1cc2[nH]c(=S)n(Cc3ccc(C)o3)c(=O)c2cc1OC,-9.57% (inactive)
16,CCCn1c(C(C)Nc2nc(-c3ccc(C)cc3)cs2)nc2cc(Cl)c(N3CCCCC3)cc21 (stereo not given),2.56% (inactive)
17,CC(=O)Nc1ccc(NC(=O)CSc2nnc3c4cc(Br)ccc4n(C)c3n2)cc1,38.8% (inactive)
18,Cn1cc(/C=C/c2nc3ccccc3c(=O)n2-c2ccccc2)c2ccccc21,31.9% (inactive)
19,CC(C)(C)c1ccc(C(=O)NCC(c2ccco2)S(=O)(=O)c2ccc(F)cc2)cc1 (stereo not given),-16.6% (inactive)

# — PubChem BioAssay AID1259415 (National Center for Advancing Translational Sciences (NCATS), 2018)
